Results filed as inconclusive are left out. Unmarked numbers belong to inactive results. Active and inactive are the calls of the source. Calls follow the shape of the dose curve; as a rule, active = well fitted cell-killing curve with a large enough effect; inconclusive = small, poorly fitted or top-dose-only effect, or effect the other way; inactive = flat fitted curve, though single readings scatter.
What follows are molecules tested on CASKI (assay: Primary qHTS to identify gynecologic anti-cancer compounds using libraries of approved drugs and bioactive compounds (AID 1345084; also: nearly all actives have a fitted effect of over 55% in size)). Conditions: Gynecologic cancer cell panel viability, ATPlite luminescence, 48 h; series mostly up to 57.5 µM; activity change, negative = cytotoxicity: at the top concentration.
How it was run: (§1)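 ATP-based viability (ATPlite), 1,000 cells/well, 16 h pre-incubation, 48 h compound at 37 C, 5% CO2, 15 min RT before read.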
In the case of CCC1(c2ccccc2)CCC(=O)NC1=O (stereo not drawn), the “activity change, negative = cytotoxicity” value is reported as -2.08%.
With CN(C)C(=O)Oc1cc(OC(=O)N(C)C)cc(C(O)CNC(C)(C)C)c1 (stereo not drawn) the “activity change, negative = cytotoxicity” value was -2.58%.
For Oc1ccc([C@H]2CNCc3c2ccc(O)c3O)cc1O, the “activity change, negative = cytotoxicity” value was -5.39%.
CCOC(=O)C(c1c(O)c2ccccc2oc1=O)c1c(O)c2ccccc2oc1=O was tested, and the “activity change, negative = cytotoxicity” value was 9.06%.
ClCc1cccc(Cl)c1 was tested, and the “activity change, negative = cytotoxicity” value was -3.13%.
In the case of OC(c1ccccc1)(c1ccccc1)C1CCNCC1, the “activity change, negative = cytotoxicity” value is reported as -2.43%.
With CCOC(=O)C1(c2ccccc2)CCN(CCc2ccc(N)cc2)CC1 the “activity change, negative = cytotoxicity” value was 0.592%.
CCOC(=O)NC(O)C(Cl)(Cl)Cl (stereo not drawn) was tested, and the “activity change, negative = cytotoxicity” value was -11.2%.
In the case of C[C@H]1CNCCc2ccc(Cl)cc21, the “activity change, negative = cytotoxicity” value is reported as 3.7%.
With COP(=O)(OC)OC=C(Cl)Cl the “activity change, negative = cytotoxicity” value was -5.13%.
For CC(C)(C)OC(=O)c1ncn2c1[C@@H]1CCCN1C(=O)c1c(Br)cccc1-2, the “activity change, negative = cytotoxicity” value was 15.2%.
NC(=O)OCCCc1ccccc1 was tested, and the “activity change, negative = cytotoxicity” value was 1.28%.
In the case of C[C@]12CC[C@H](O)CC1=CC[C@@H]1[C@@H]2CC[C@]2(C)C(=O)CC[C@@H]12, the Potency is reported as “inactive”.
For OC(O)C(Cl)(Cl)Cl, the “activity change, negative = cytotoxicity” value was 5.26%.
With CCCCC1C(=O)NC(=O)N(C2CCCCC2)C1=O (stereo not drawn) the “activity change, negative = cytotoxicity” value was -4.03%.
CN1C[C@@H](NS(=O)(=O)N(C)C)C[C@@H]2c3cccc4c3c(cn4C)C[C@H]21 was tested, and the “activity change, negative = cytotoxicity” value was 4.31%.
In the case of CC(Cc1ccccc1)NCCCCl (stereo not drawn), the “activity change, negative = cytotoxicity” value is reported as 5.81%.
For C[C@]12CC[C@H]3[C@@H](CCC4=CC(=O)CC[C@@H]43)[C@@H]1CC[C@@H]2O, the “activity change, negative = cytotoxicity” value was -8.61%.

These molecules were tested on Es-2 in the same assay as above. Conditions: Gynecologic cancer cell panel viability, ATPlite luminescence, 48 h; series mostly up to 57.5 µM; activity change, negative = cytotoxicity: at the top concentration.
How it was run: as §1
With CC(C)=C[C@@H]1[C@@H](C(=O)OCc2coc(Cc3ccccc3)c2)C1(C)C the “activity change, negative = cytotoxicity” value was 1.05%.
In the case of CCN(CC)C(C)C(=O)c1ccccc1 (stereo not drawn), the “activity change, negative = cytotoxicity” value is reported as 9.09%.
In the case of Nc1ccc(Cl)cc1C(=O)c1ccccc1F, the “activity change, negative = cytotoxicity” value is reported as 6.98%.
For COc1ccc(C(=O)N2CCCC2=O)cc1, the “activity change, negative = cytotoxicity” value was 10.5%.
In the case of CC(C)C(Br)C(=O)NC(N)=O (stereo not drawn), the “activity change, negative = cytotoxicity” value is reported as 3.6%.
C#C[C@]1(O)CC[C@H]2[C@@H]3CCC4=CC(=O)CCC4=C3C=C[C@@]21CC was tested, and the “activity change, negative = cytotoxicity” value was -22.5%.
CC(CC(C(N)=O)(c1ccccc1)c1ccccc1)N(C)C (stereo not drawn) was tested, and the “activity change, negative = cytotoxicity” value was -1.22%.
C#C[C@]1(O)C=C[C@H]2[C@@H]3CCC4=CC(=O)CC[C@@H]4[C@H]3CC[C@@]21CC was tested, and the “activity change, negative = cytotoxicity” value was 1.52%.
With C[C@@H]1CC[C@H]2[C@@H](C)C(=O)O[C@@H]3O[C@@]4(C)CC[C@@H]1[C@]32OO4 the “activity change, negative = cytotoxicity” value was -0.858%.
For CNC(C)Cc1ccccc1OC (stereo not drawn), the “activity change, negative = cytotoxicity” value was 4.93%.
CC(Cc1ccccc1)NCc1ccccc1Cl (stereo not drawn) was tested, and the “activity change, negative = cytotoxicity” value was 3.68%.
In the case of Nc1ccccc1C(=O)OCC(O)CO (stereo not drawn), the “activity change, negative = cytotoxicity” value is reported as 1.28%.
With CC(C)NCC(O)c1ccc(N)c(C#N)c1 (stereo not drawn) the “activity change, negative = cytotoxicity” value was -8.75%.
For Sc1ccccc1Cl, the “activity change, negative = cytotoxicity” value was 9.23%.
In the case of CCN(CC)CCOC(=O)C(C)(c1ccccc1)c1ccccc1, the “activity change, negative = cytotoxicity” value is reported as -6.83%.
In the case of COc1ccc2[nH]cc(CCN(C(C)C)C(C)C)c2c1, the “activity change, negative = cytotoxicity” value is reported as -17.1% [at 116 µM].
COc1cc(CC#N)cc(OC)c1OC was tested, and the “activity change, negative = cytotoxicity” value was -0.146%.
For O=C(CBr)Nc1ccc(Cl)cc1C(=O)c1ccccc1F, the “activity change, negative = cytotoxicity” value was -1.94%.
With COP(=S)(OC)Oc1ccc(S(N)(=O)=O)cc1 the “activity change, negative = cytotoxicity” value was 5.44%.
For C[N+](C)(C)CCOC(=O)C(O)(c1ccccc1)c1ccccc1, the “activity change, negative = cytotoxicity” value was -4.2%.
With ClCCCN1CCN(c2cccc(Cl)c2)CC1 the “activity change, negative = cytotoxicity” value was -5.13%.
For CCc1ccc(C2CCNCC2)cc1, the “activity change, negative = cytotoxicity” value was -6.03%.
In the case of CCC1(c2ccccc2)CCC(=O)NC1=O (stereo not drawn), the “activity change, negative = cytotoxicity” value is reported as 4.42%.
In the case of CN(C)C(=O)Oc1cc(OC(=O)N(C)C)cc(C(O)CNC(C)(C)C)c1 (stereo not drawn), the “activity change, negative = cytotoxicity” value is reported as -1.05%.
In the case of Oc1ccc([C@H]2CNCc3c2ccc(O)c3O)cc1O, the “activity change, negative = cytotoxicity” value is reported as -6.27%.
CCOC(=O)C(c1c(O)c2ccccc2oc1=O)c1c(O)c2ccccc2oc1=O was tested, and the “activity change, negative = cytotoxicity” value was 1.67%.
In the case of ClCc1cccc(Cl)c1, the “activity change, negative = cytotoxicity” value is reported as 9.2%.
For OC(c1ccccc1)(c1ccccc1)C1CCNCC1, the “activity change, negative = cytotoxicity” value was -0.627%.
For CCOC(=O)C1(c2ccccc2)CCN(CCc2ccc(N)cc2)CC1, the “activity change, negative = cytotoxicity” value was 12.2%.
In the case of CCOC(=O)NC(O)C(Cl)(Cl)Cl (stereo not drawn), the “activity change, negative = cytotoxicity” value is reported as -11.8%.
With C[C@H]1CNCCc2ccc(Cl)cc21 the “activity change, negative = cytotoxicity” value was -2.59%.
COP(=O)(OC)OC=C(Cl)Cl was tested, and the “activity change, negative = cytotoxicity” value was -1.28%.
CC(C)(C)OC(=O)c1ncn2c1[C@@H]1CCCN1C(=O)c1c(Br)cccc1-2 was tested, and the “activity change, negative = cytotoxicity” value was 3.25%.
NC(=O)OCCCc1ccccc1 was tested, and the “activity change, negative = cytotoxicity” value was 16.6%.
With C[C@]12CC[C@H](O)CC1=CC[C@@H]1[C@@H]2CC[C@]2(C)C(=O)CC[C@@H]12 the Potency was “inactive”.
OC(O)C(Cl)(Cl)Cl was tested, and the “activity change, negative = cytotoxicity” value was 16.4%.
With CCCCC1C(=O)NC(=O)N(C2CCCCC2)C1=O (stereo not drawn) the “activity change, negative = cytotoxicity” value was 7.34%.
In the case of CN1C[C@@H](NS(=O)(=O)N(C)C)C[C@@H]2c3cccc4c3c(cn4C)C[C@H]21, the “activity change, negative = cytotoxicity” value is reported as -24.8%.
CC(Cc1ccccc1)NCCCCl (stereo not drawn) was tested, and the “activity change, negative = cytotoxicity” value was 4.48%.
In the case of C[C@]12CC[C@H]3[C@@H](CCC4=CC(=O)CC[C@@H]43)[C@@H]1CC[C@@H]2O, the “activity change, negative = cytotoxicity” value is reported as 5.66%.

Reference: PubChem BioAssay (NCATS)
% is scaled to controls: 0 for no effect and ±100 for the full control effect.
